AmpC no deterg = inhibitors of E. coli AmpC beta-lactamase without detergent; P00811; AmpC nitrocefin hydrolysis, absorbance 480 nm, 0.0001% Triton; Potency, µM (highest dose often 57.1 µM), without a hit: top-dose activity change, negative = inhibition, hits mostly inhibitors; 330,000 compounds, 0.52% hits; AID 485341;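 also: potency is read from the fitted curve at half-maximal effect; plate controls were no compound for no effect and no enzyme for full effect; nearly all actives have a fitted effect of over 20% in size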
Target sequence (P00811 whole entry, looked up): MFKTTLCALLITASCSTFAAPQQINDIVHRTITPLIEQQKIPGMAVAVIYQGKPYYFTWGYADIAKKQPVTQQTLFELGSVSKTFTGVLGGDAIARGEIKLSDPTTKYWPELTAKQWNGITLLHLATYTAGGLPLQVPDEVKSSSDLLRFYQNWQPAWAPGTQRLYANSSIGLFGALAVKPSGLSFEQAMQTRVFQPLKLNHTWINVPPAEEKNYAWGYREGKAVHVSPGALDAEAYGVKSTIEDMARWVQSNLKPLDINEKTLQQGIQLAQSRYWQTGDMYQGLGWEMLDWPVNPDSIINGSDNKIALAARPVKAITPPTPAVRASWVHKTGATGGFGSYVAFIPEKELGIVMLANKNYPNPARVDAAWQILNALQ
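20 mM phosphate pH 7.0 + 0.01% (detergent screen) or 0.0001% Triton X-100; 5.3 nM AmpC reagent; cpd preinc 15 min RT; nitrocefin (800 uM stock) to start; A480 q20 s × 4 min; Activity was normalised to no-enzyme and no-compound control wells.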
AMA1-RON2 inh = disrupts binding of P. falciparum AMA1 to RON2 | Potency, µM (highest dose often 58.2 µM), inactives show at the highest dose activity change, negative = inhibition, hits mostly inhibitors | AID 720542 | 360,000 compounds, 0.2% hits | AlphaScreen AMA1-biotinylated RON2 peptide binding;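 also: potency is read from the fitted curve at half-maximal effect; 0% = vehicle wells and -100% = peptide control; nearly all actives have a fitted effect of over 45% in size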
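AMA1 (3D7) with his tag at 25 nM final met compounds first, then biotinylated RON2 peptide at 25 nM; detection used donor plus acceptor beads, 10 µg/mL apiece, read by AlphaScreen after 30 min at room temperature.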
SARS PLP yeast = blocks SARS-CoV papain-like protease in a yeast assay; S. cerevisiae expressing SARS-CoV PLpro, growth rescue; Potency, µM (doses to about 32.9 µM), inactives show at the highest dose activity, positive = growth rescue, usual class: activators; 330,000 compounds, 0.19% hits; AID 485353; calls by dose curve; also: potency is read from the fitted curve at half-maximal effect; 0% is about no effect; nearly all actives have a fitted effect of over 55% in size
Shiga inhibitor = Shiga toxin inhibition | 290,000 compounds, 9.2% hits | Vero cells, Shiga toxin protein synthesis inhibition reporter | inhibition, % at 38.7 µM | AID 2315; in the data active = inhibition mostly above about 28%, no sharp cut-off; inactive = mostly below about 43%; also: 0% is about no effect
AmpC detergent = AmpC beta-lactamase inhibition with detergent present; AmpC hydrolysis of nitrocefin, absorbance 480 nm, 0.01% Triton; Potency, µM (titrated, usually from 114 µM), without a hit: at the top dose activity change, negative = inhibition, actives largely listed as inhibitors; 370,000 compounds, 0.041% hits; AID 485294;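 also: potency is read from the fitted curve at half-maximal effect; 0% = no-compound wells and -100% = no-enzyme wells; nearly all actives have a fitted effect of over 25% in size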
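20 mM phosphate pH 7.0 + 0.01% (detergent screen) or 0.0001% Triton X-100; 5.3 nM AmpC reagent; cpd preinc 15 min RT; nitrocefin (800 uM stock) to start; A480 q20 s × 4 min; Activity was normalised to no-enzyme and no-compound control wells.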
CHX counter = counter-screen hit for Shiga toxin inhibitors, cycloheximide; cell reporter, cycloheximide protein synthesis inhibition counterscreen; max response, %; 300,000 compounds, 12% hits; in the data active = max response mostly above about 13%, no sharp cut-off; inactive = mostly below about 14%; also: read at 38.3 µM for the half of the compounds with a filed dose; 0% is about no effect
* marks the source's active call; other numbers are inactive results; u = inconclusive; x = not tested or not shown; + = active, no number; [ ] = another dose, or the depositor's remark. This excerpt belongs to a sample that is enriched for hits. Unless noted, calls follow the shape of the dose curve; as a rule, active = well fitted curve in the direction sought with a large enough effect; inconclusive = small, poorly fitted or top-dose-only effect, or another doubt; inactive = no such curve, though single readings can be large; an effect the other way counts as inactive or inconclusive.

SMILES	AmpC no deterg	AMA1-RON2 inh	SARS PLP yeast	Shiga inhibitor	AmpC detergent	CHX counter
Cc1cnc(NC(=O)Cc2ccc(C)c(C)c2)s1	-9%	-6%	1%	47*	u	20*
N/C(=N\OC(=O)c1cccs1)c1ccccc1	-24%	8%	-74%	80*	u	35*
O=C(COC(=O)C(Cc1ccccc1)NC(=O)c1ccccc1)c1ccccc1 (configuration not stated)	-44%	13%	16%	37*	-7%	24*
CC(C)N(CCO)C(=O)CCc1nnc(Cc2cccc(C(F)(F)F)c2)o1	53%	9%	0%	52	9%	19*
Nc1nc(CCl)nc(Nc2ccccc2)n1	-40%	25%	-5%	71*	u	36*
Cc1occc1C(=O)N/N=C/C(Br)=C/c1ccccc1	-36%[11.4 µM]	0%	-5%	86*	-15%	39*
Cn1cnnc1SCC(=O)N1CCC(Cc2ccccc2)CC1	36%	-5%	-5%	16	-14%	2
CC[C@]12c3[nH]c4ccc(OC)cc4c3CCN1C(=O)C(CC(=O)NCCCOC)C[C@@H]2C(=O)N1CCN(C(=O)C2CC2)CC1 (some centres not stated)	18%	3%	-4%	x	x	x
C/C(CCC1CC(C)OC1=O)=N/Nc1nc(-c2ccccc2)cs1 (configuration not stated)	-24%	36%	-1%	44*	u	22*
COC(=O)c1cccc(NC(=O)CCCOc2ccccc2)c1	-9%	33%	-4%	-5	0%	8
COc1cccc(CNC(=O)c2cccc(NC(=O)C3=C(C)OCCS3)c2)c1	-24%	-9%	-6%	4	-5%	9
O=C(C[n+]1cc(-c2ccc(Br)cc2)n2c1CCCCC2)c1ccccc1	-7%[11.4 µM]	-2%	1%	-12	3%	-3
Cc1ccc(S(=O)(=O)C2(C(=O)N3CCCC(C)C3)CC2)cc1 (configuration not stated)	-6%	2%	3%	-14	0%	1
COc1cccc(OCc2cc(C(=O)NC(C)c3cnn(C)c3C)no2)c1 (configuration not stated)	27%	-2%	4%	59*	-7%	27*
O=C(Cc1ccc(Br)cc1)N1CCOCC1	-8%	13%	-2%	23	-4%	11*
CSc1nc(-c2ccco2)nn1C(=O)c1cccs1	-7%	-4%	-1%	22	1%	9
Cc1ccc(N/C=C2/Sc3ccccc3NC2=O)cc1	-35%	50%	0%	70*	6%	45*
NC(=O)C1=C[C@H](c2coc3ccccc3c2=O)C[C@H](OCCCCO)O1	-5%	7%	-1%	-11	5%	-3
CCOc1ccc(OCCC(=O)OCC(=O)NNC(=O)c2ccccc2)cc1	4%	58%	0%	x	-10%	x
O=C(/C=C/c1c(F)cccc1Cl)c1ccc(O)cc1	-42%	-7%	-1%	58*	2%	24*
O=C1CCCC/C1=C\Nc1ccc(O)cc1	-35%	-1%	0%	64*	3%	41*
CCOC(=O)C1(C)C(C(=O)OC)=C(c2ccc(OC)cc2)c2ccccc2N1C(=O)OC (configuration not stated)	202%	-15%	13%	1	x	-6
COc1ccc(-c2csc(NC3CCCCC3)n2)c(OC)c1	-39%	-22%	-2%	60*	-7%	26*
CC1CC(C)CN(C(=O)COC(=O)CN2C(=O)c3ccccc3C2=O)C1 (configuration not stated)	-3%	-5%	-14%	x	x	x
O=C(NC(=S)NC1CCCCC1)c1ccc(F)cc1	-34%	21%	3%	117*	-7%	48*
SMILES	AmpC no deterg	AMA1-RON2 inh	SARS PLP yeast	Shiga inhibitor	AmpC detergent	CHX counter
N#CCSc1ccc(-c2nc3ccccc3[nH]2)cn1	-32%	10%	-3%	44*	-3%	29*
CC(NC(=O)CC1Sc2ccccc2NC1=O)c1ccccc1 (configuration not stated)	-15%	-21%	0%	6	2%	7
NC(N)=N/N=C/c1ccccc1OC(F)F	-36%	7%	-5%	-18	1%	-2
COc1ccccc1OCC(=O)Nc1ccccn1	-8%	4%	-10%	27	u	27*
O=C(COC(=O)Cc1ccccc1)Nc1ccc(Cl)cn1	-37%	4%	-6%	7	-10%	-1
O=C(c1ccc2c(c1)OCO2)N1CCN(c2cccc(C(F)(F)F)c2)CC1	54%	-19%	1%	-4	-4%	-3
COc1ccc(NC(=O)c2nn(C)cc2[N+](=O)[O-])cc1	-15%	0%	1%	35	-7%	15*
COc1cccc(C(=O)NNC(=O)Cc2ccc(Cl)cc2)c1	-19%	89%	-1%	-14	u	-2
CCOC(=O)c1ccc(NC(=S)NCc2ccco2)cc1	-41%	12%	-2%	63*	8%	14
CN(Cc1ccccc1)C(=S)NC(=O)C1CCCCC1	-10%	60%	-40%	46	14%	28*
S=C1NC2(CCS1)Oc1ccccc1C1CC(c3ccccc3)=NN12 (configuration not stated)	-44%	x	0%	70*	6%	33*
O=C(Nc1ccc(OC(F)(F)F)cc1)c1noc2c1CCCC2	x	x	x	x	21%	x
CC(=O)Oc1ccc(C(=O)Nc2cc(C)on2)cc1	-2%	-6%	1%	88*	-8%	30*
Cc1cc(C)nc(Nc2cccc(Cl)c2)n1	-34%	3%	-10%	34	-11%	15*
O=C(N/N=C/c1cccs1)c1cnccn1	-20%	14%	-5%	32*	-4%	13
Nc1ccccc1C(=O)Nc1ccc(Cl)cc1Cl	-56%	1%	-1%	127*	-2%	33*
Cc1ccc(/C=N/N2CCN(Cc3ccccc3)CC2)o1	10%	-19%	-1%	2	2%	8
Cc1cccc(NC(=O)CC2(CC(=O)O)CCCC2)c1	-34%	-12%	0%	26	u	15
NC(=O)NOCc1ccccc1	-8%	3%	3%	-4	4%	-3
CC(C[N+](C)(C)C)OC(=O)C1(c2ccccc2)CCCC1 (configuration not stated)	4%	-1%	0%	-11	2%	3
CCOc1ccc(Cc2onc3c2C(=O)CCC3)cc1OCC	12%	-2%	0%	14	3%	-5
